Source: PubChem
An excerpt weighted towards active compounds, which were near 2.7% of everything screened.
ANO1 activ = activators or potentiators of mouse TMEM16A chloride channel | HEK293 TMEM16A/YFP-H148Q/I152L, iodide quench fluorescence; active compounds read low | actives 0.3% (n = 340,000) | B-score at 10 µM | Q8BHY3;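 active = fluorescence-ratio B-score plate-corrected deviation score at least 3 library SD below zero, with starting fluorescence score within 5 deviations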;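 note: channel opened by trigger with iodide after compound preincubation; score built on the fluorescence ratio of max minus min over baseline; more negative score means more quench and so TMEM16A activation or potentiation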
Target sequence (Q8BHY3 whole entry, looked up): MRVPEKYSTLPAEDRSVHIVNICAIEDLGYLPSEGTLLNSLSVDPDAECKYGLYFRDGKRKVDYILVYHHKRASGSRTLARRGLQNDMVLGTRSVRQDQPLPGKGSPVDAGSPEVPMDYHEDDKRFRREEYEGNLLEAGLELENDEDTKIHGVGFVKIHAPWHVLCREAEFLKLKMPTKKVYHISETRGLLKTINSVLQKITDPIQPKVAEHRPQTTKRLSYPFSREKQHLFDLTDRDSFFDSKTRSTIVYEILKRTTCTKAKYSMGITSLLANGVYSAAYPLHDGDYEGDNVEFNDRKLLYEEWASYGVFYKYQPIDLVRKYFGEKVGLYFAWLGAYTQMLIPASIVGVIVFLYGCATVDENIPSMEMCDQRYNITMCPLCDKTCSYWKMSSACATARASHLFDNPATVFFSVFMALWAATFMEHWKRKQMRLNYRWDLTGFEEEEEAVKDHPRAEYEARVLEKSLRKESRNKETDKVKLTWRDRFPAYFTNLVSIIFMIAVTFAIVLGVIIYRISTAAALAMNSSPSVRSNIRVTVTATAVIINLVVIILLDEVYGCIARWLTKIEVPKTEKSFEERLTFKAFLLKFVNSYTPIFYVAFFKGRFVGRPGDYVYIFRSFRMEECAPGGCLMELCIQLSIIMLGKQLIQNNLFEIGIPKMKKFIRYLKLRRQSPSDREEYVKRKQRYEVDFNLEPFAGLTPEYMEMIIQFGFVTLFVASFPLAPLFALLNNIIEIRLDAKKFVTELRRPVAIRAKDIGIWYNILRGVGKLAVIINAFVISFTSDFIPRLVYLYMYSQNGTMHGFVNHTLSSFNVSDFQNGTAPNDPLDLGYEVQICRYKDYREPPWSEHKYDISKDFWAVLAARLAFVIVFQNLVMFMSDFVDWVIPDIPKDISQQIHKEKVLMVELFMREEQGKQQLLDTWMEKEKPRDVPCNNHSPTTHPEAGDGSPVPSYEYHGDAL
IDE inh = cellular human IDE inhibition; P14735; actives 0.41% (n = 320,000); AID 434962; HEK cells, FAbetaB cleavage, fluorescence polarization; inhibition, % at 5.59 µM;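 active = percent inhibition above the average of all tested compounds plus 3 SD, set per screening campaign, cut at about 16% in these data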;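 note: IDE supplied by intact live HEK cells; FP after avidin binding of uncleaved biotin substrate so inhibition keeps polarization high; 0% = DMSO wells and 100% = 60 µM reference IDE inhibitor Ii1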
IDE cell activ = IDE (human) activation, cell-based | HEK cells, FAbeta-B cleavage, fluorescence polarization; 0% vehicle, 100% cell-free pure enzyme wells | activation, % at 5.96 µM | actives 0.073% (n = 340,000) | AID 493087;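 active = activation above the mean of all tested compounds plus 3 SD, set per screening campaign, cut at about 17% in these data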
ANO1 block = inhibitors of mouse TMEM16A calcium-activated chloride channel. Q8BHY3. HEK293 TMEM16A/YFP iodide influx fluorescence, ionomycin. normalized B-score (activity score, 25-100; higher = stronger inhibition) at 10 µM. actives 1.2% (n = 310,000). AID 588511;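 active = ratio plate-corrected score three or more library SD toward inhibition, starting fluorescence score within five deviations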;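 note: score derived from kinetic fluorescence span divided by baseline fluorescence per well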
CHT PAM = human CHT allosteric activation; AID 488977; actives 0.49% (n = 310,000); CHT-expressing cells, membrane potential dye, choline EC20; active compounds read high; LV-AA mutant CHT in HEK293 cells; B-score at 10 µM; Q9GZV3;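 active = initial fluorescence not abnormally high and integrated response B-score, plate-corrected, over 3 SD above library mean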
CHT inh = inhibits the human high affinity choline transporter. Q9GZV3. CHT-expressing cells, membrane potential dye, choline response; active compounds read low. B-score at 10 µM. actives 0.86% (n = 310,000);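 active = B-score over 3 SD under the library average, and starting fluorescence ratio not unusually high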;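 note: choline stimulus applied at its EC90 after an EC20 pre-addition; B-score computed on integrated fluorescence ratio after choline addition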
CHT block conf = human CHT inhibition, confirmatory screen; CHT activity remaining % of control (active compounds read low), % at 10 µM; AID 493221; shares compounds with CHT inh; actives 70% (n = 2,400); CHT-expressing cells, choline membrane potential dye; LV-to-AA substituted CHT, HEK293 cells;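 active = choline transporter activity left, mean of duplicates at 10 µM, below buffer-only control mean minus 3 SD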;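 note: depolarization triggered by choline at its EC90 following an EC20 pre-addition; 0% = hemicholinium-3 full block and 100% = buffer-only control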
HEK293 MPD ctr = CHT inhibitor counter-screen hit in parental HEK293 cells; shares compounds with CHT inh; membrane potential dye, choline response; active = decrease or increase beyond buffer ±3SD; membrane potential ratio readout (active if shifted either direction beyond buffer ±3SD; no single direction) at 10 µM; actives 4% (n = 2,400); AID 493222;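 note: parental cells lack the transporter so any hit is non-specific; ratio is peak minus trough fluorescence over baseline after EC90 choline challenge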
The depositor's hits bear a star; i = inactive; nt = not tested or not shown.

SMILES	ANO1 activ	IDE inh	IDE cell activ	ANO1 block	CHT PAM	CHT inh	CHT block conf	HEK293 MPD ctr
NS(=O)(=O)c1ccc(NC(=O)Nc2ccc(S(N)(=O)=O)cc2)cc1	i	1	nt	i	i	-13*	i	i
CCc1ccc2c(c1)C1(NN=C(c3ccc(C)cc3)S1)C(=O)N2 (centres undefined)	i	14	-14	i	i	-5.9*	67%*	i
O=C(CCN1C(=O)/C(=C\c2ccccc2)SC1=S)N1CCOCC1	i	1	1	i	i	i	nt	nt
CN(C)/C=C1\C(=O)ON=C1c1ccccc1	i	1	4	i	i	i	nt	nt
CC1CC(C)CN(C(=O)C2CCN(S(=O)(=O)c3ccc4c(c3)CC(C)N4C(=O)C3CC3)CC2)C1 (centres undefined)	i	3	1	i	i	i	nt	nt
O=C(CCN1C(=O)/C(=C\c2cccc(Br)c2)SC1=S)NCCCN1CCOCC1	i	6	4	i	i	-5.6*	69%*	i
CCOC(=O)c1ccc2c(c1)[nH]c(=S)n2CC	i	-2	1	i	i	-5.1*	56%*	i
CCNC(=O)[C@H]1O[C@@H](n2cnc3c(N)nc(NCCc4ccc(CCC(=O)O)cc4)nc32)[C@H](O)[C@@H]1O	i	-2	8	i	i	-5.3*	46%*	i
CCC(CC)c1nnc(NC(=O)c2c(C)nn(Cc3ccccc3Cl)c2C)s1	i	0	1	i	i	-5.1*	i	i
CCn1c(COc2ccc(=O)n(-c3ccccc3)n2)nnc1SCc1ccc(OC)cc1	i	2	3	i	i	-5.3*	i	i
Cc1cccc(NC2=C(NCCO)C(=O)c3ccccc3C2=O)c1	i	0	2	i	i	-7.7*	45%*	2.5*
N#Cc1nc(Cc2cccc3ccccc23)oc1NCCCN1CCOCC1	i	8	3	i	i	-5.7*	69%*	i
Cc1nnc(SC(C)C(=O)Nc2sc3c(c2C#N)CCCC3)[nH]c1=O (centres undefined)	i	9	5	i	i	-5.2*	65%*	i
Oc1cc2c(cc1CN1CCN(c3ncccn3)CC1)OCO2	i	-4	2	i	i	i	nt	nt
O=C(CCN1CCOCC1)c1ccc2c(c1)OCCO2	i	-2	-1	i	i	-5.2*	i	i
CCOC(=O)C1(CCc2ccccc2)CCN(Cc2ccn[nH]2)CC1	i	-1	5	i	i	i	nt	nt
CCOC(=O)C1CCCN(C(=O)c2cccc(S(=O)(=O)N(C)c3ccc(C)cc3)c2)C1 (centres undefined)	i	1	5	nt	nt	nt	nt	nt
COCCN1Cc2cccc(C(=O)Nc3ccc(-c4nc5ccccc5[nH]4)cc3)c2C1=O	i	14	-6	i	i	-8.3*	i	i
COc1cc(OC)c(N2CC(C(=O)NCCC3=CCCCC3)CC2=O)cc1Cl (centres undefined)	i	4	0	nt	nt	nt	nt	nt
Cc1cc(Cl)ccc1C(=O)C1CCCN(C(=O)c2cnn(C(C)C)c2)C1 (centres undefined)	i	8	-3	i	i	i	nt	nt
CC(C)CN1CCC(Oc2cccc(C(=O)NCCc3ccccc3)c2)CC1	i	-5	0	i	i	-12*	21%*	i
O=C(CN1CCOCC1)Nc1nc(-c2ccc3c(c2)CCN3S(=O)(=O)c2ccccc2)cs1	i	-1	0	i	i	i	nt	nt
COc1ccc(-c2csc(Cc3nnc4n3CCCCC4)n2)cc1	i	-3	-6	i	i	-5*	42%*	i
CC(C)n1cc(/C=C/c2cc[n+](C)cc2)c2ccccc21	i	nt	-32	nt	nt	nt	nt	nt
CNc1nc2[nH]c(=O)c3c(c2s1)OC(N)=C(C#N)C3c1ccccc1 (centres undefined)	i	-4	-2	i	i	i	nt	nt
SMILES	ANO1 activ	IDE inh	IDE cell activ	ANO1 block	CHT PAM	CHT inh	CHT block conf	HEK293 MPD ctr
CCn1c(COc2ccc(OC)cc2)nc2ccccc21	i	9	4	i	i	-5.2*	i	i
CC(C(=O)O)c1ccc(-c2ccccc2)c(F)c1 (centres undefined)	i	2	9	i	i	i	nt	nt
N=c1n(Cc2ccccc2)c2ccccc2n1CC(O)COc1ccccc1 (centres undefined)	i	4	2	i	i	-9.8*	38%*	i
Cc1cccc(N=Cc2cc(Br)cc(Cl)c2O)c1	i	3	4	i	i	-7.8*	57%*	i
COc1cc2ncnc(NCc3ccccc3)c2cc1OC	i	8	-6	i	i	i	nt	nt
CC(C)(C)N(NC(=O)Nc1ccccc1)C(=O)c1ccccc1	i	3	4	i	i	-6.1*	i	i
CCN(CC)CCNC(=O)C(Cl)=C1C(Cl)=C(Cl)C(Cl)=C1Cl	i	nt	1	nt	nt	nt	nt	nt
O=C(CN(c1cccc(C(F)(F)F)c1)S(=O)(=O)c1ccc(Cl)c([N+](=O)[O-])c1)NCc1ccccc1	i	1	6	i	i	i	nt	nt
C[C@@H](NCCc1ccc(O)cc1)[C@@H](O)c1ccc(O)cc1	i	2	7	i	i	-5*	47%*	i
O=C(NC1CCCC1)C(=O)N(Cc1cccnc1)C(C(=O)NC1CCCC1)c1ccco1 (centres undefined)	i	-2	2	i	i	i	nt	nt
O=C(CCNC(=O)c1ccccc1Cl)Nc1ccc(S(=O)(=O)Nc2nccs2)cc1	i	2	3	nt	nt	nt	nt	nt
O=C(COC(=O)c1ccco1)Nc1ccc(N2CCOCC2)cc1	i	nt	2	nt	nt	nt	nt	nt
O=C(CCCn1c(=O)oc2ccccc21)NNC(=O)COc1ccc(F)cc1	i	-2	3	nt	nt	nt	nt	nt
COc1ccc(CCNC(=O)CCC(=O)N2CCOc3ccc(C)cc32)cc1OC	i	0	7	i	i	i	nt	nt
CCOC(=O)c1c(-c2ccccc2)c[nH]c1C	i	nt	0	nt	nt	nt	nt	nt
CC(CCc1ccccc1)NC(=O)CCNS(=O)(=O)c1ccccc1C(F)(F)F (centres undefined)	i	-1	-2	nt	nt	nt	nt	nt
CC(C(=O)Nc1ccc(Cl)cc1)N1C(=O)NC2(CCCC2)C1=O (centres undefined)	i	2	1	i	i	i	nt	nt
